An excerpt weighted towards active compounds, which were near 1.3% of everything screened.
Spn DPM-DC inh: inhibitors of Streptococcus pneumoniae diphosphomevalonate decarboxylase. calls only at 10 µM. AID 556. purified DPM-DC, PK/LDH coupled NADH fluorescence. 65,000 tested, 0.49% active;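 active means the 320 compounds with the highest percent inhibition in the single-dose primary screen, excluding strongly autofluorescent ones, cut at about 32% in these data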;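 further: kinetic rate of NADH fluorescence loss reporting ADP formed by the decarboxylase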
PMK inhibit: blocks S. pneumoniae phosphomevalonate kinase | purified PMK, PK/LDH-coupled NADH absorbance 340 nm | inhibition, % at 10 µM | 65,000 tested, 0.49% active;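 active means top-ranked compounds by inhibition in the single 10 µM screen, taking a fixed number of the strongest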
NADH enzymes: inhibition of NAD/NADH coupling enzymes, library profiling; coupled PK/LDH NADH assays, four targets; IC50, µM (series often up to 10 µM); 65,000 tested, 0.02% active;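 active means single-dose screening hits from any of four coupled enzyme assays that gave an IC50 when retested across doses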;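 further: the DPM-DC format reads NADH fluorescence rather than 340 nm absorbance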
MK inhibit: inhibitors of Streptococcus pneumoniae mevalonate kinase; purified MK, PK/LDH-coupled NADH absorbance 340 nm; inhibition, % at 10 µM; 65,000 tested, 0.48% active;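 active means ranked among the strongest by inhibition in the single 10 µM screen, a fixed top-ranked set picked for dose follow-up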
Of the large screens only hits and unclear results are named; the others gave an inactive call; ! = repeats disagree; [ ] = remark or other dose.

CCOC(=O)c1nc(C)[nH]c1C(=O)OCC	none
CC(C)c1ccc(S(=O)(=O)N2CCN(C(=O)c3cccc(F)c3)CC2)cc1	none
CCOC(=O)Cc1csc(-n2sc3ccccc3c2=O)n1	Spn DPM-DC inh active, MK inhibit 67.0
CCS(=O)(=O)N1CCCC(C(=O)NCCCOC)C1 (stereo not drawn)	none
COc1ccc(OC)c(-n2c(-c3cccc(O)c3)n[nH]c2=S)c1	MK inhibit 66
Cc1sc2ncnc(NCC(c3ccco3)N(C)C)c2c1C (stereo not drawn)	PMK inhibit 30, MK inhibit 56
Cc1ccc(OC(=O)c2cccc(C(=O)Oc3ccc(C)cn3)n2)nc1	none
Cc1cc(N2C(=O)CCC2=O)n(-c2ccccc2)n1	none
CCCCN(C)C(=O)c1c[nH]c2ccc(S(=O)(=O)N3CCOCC3)cc2c1=O	none (not shown: Spn DPM-DC inh)
CSc1ccc(CN2CCC(O)CC2)cc1	MK inhibit 58.0
CCOC(=O)c1c(C)[nH]c(C(=O)COC(=O)c2ccccc2NC(=O)c2ccco2)c1C	Spn DPM-DC inh active
Nc1cc(N)cc(-c2nc3ccccc3[nH]2)c1	Spn DPM-DC inh active
COc1ccc(CC(=O)Nc2ccc(-c3noc(COc4ccccc4C)n3)cc2)cc1	none
Cc1cccc(N2CCN(C(=O)c3cc4c(=O)n(C)c5ccccc5c4n3C)CC2C)c1 (stereo not drawn)	none
Cc1nnc(SCC(=O)N2CC(=O)Nc3ccccc32)n1-c1ccccc1	PMK inhibit 35
Nc1c(C(=O)NCCN2CCOCC2)c2nc3ccccc3nc2n1-c1ccc2c(c1)OCO2	Spn DPM-DC inh active
CS(=O)(=O)N1CCCC(C(=O)NCc2ccccn2)C1 (stereo not drawn)	PMK inhibit 29.0
CC(C(=O)N1c2ccc(F)cc2CCC1C)N1C(=O)c2ccccc2C1=O (stereo not drawn)	none
CC(=O)c1ccc(Oc2ncnc3sccc23)c(CN2CCOCC2)c1	PMK inhibit 25
c1ccc(NC(=NCc2ccco2)c2ccccc2)cc1	PMK inhibit 27.0
O=C(COc1cnc2ccccc2n1)NCCC1=CCCCC1	Spn DPM-DC inh active
OCCN(Cc1ccccc1)Cc1cccc(F)c1	MK inhibit 45.0
COc1ccccc1N1CCN(C(=O)CSc2nnc(NC(=O)C3CC3)s2)CC1	none
COc1cc(CNc2ccc3c(c2)CCC3)cc(OC)c1O	MK inhibit 44.0
CC(=O)OC(/C(O)=C(\C#N)c1nc2ccccc2[nH]1)c1ccccc1 (stereo not drawn)	none
COc1cc(CNCc2ccc(OC)c(OC)c2OC)cc(OC)c1	MK inhibit 51
CCCN(CCO)Cc1cccc(Cl)c1	MK inhibit 41.0
COC(=O)[C@@H](NC(=O)N1CCN(c2cccc(C(F)(F)F)c2)CC1)C(C)C	PMK inhibit 30
O=C(COc1ncnc2ccccc12)NCCC1=CCCCC1	none
S=c1[nH]nc(-c2ccccc2)n1C1C=CCCC1 (stereo not drawn)	Spn DPM-DC inh active
CCc1ccc(S(=O)(=O)NCc2cn3ccsc3n2)s1	Spn DPM-DC inh active
CCCn1c(SCc2cc(=O)oc3ccc4ccccc4c23)n[nH]c1=O	none (not shown: Spn DPM-DC inh)
O=c1c2ccccc2sn1-c1cc(S(=O)(=O)N2CCOCC2)ccc1N1CCOCC1	Spn DPM-DC inh active, MK inhibit 95
Cc1ccc(-c2n[nH]c(=S)n2C)cc1	none
CCN(CC)C(=O)c1sc2nc(-c3ccccn3)[nH]c(=O)c2c1C	Spn DPM-DC inh active
O=C(OC1CCCCC1=O)c1cc(=O)c2ccccc2o1 (stereo not drawn)	none
CCN(CC)S(=O)(=O)c1ccc(NC(=O)c2cccc3c2C(=O)N(CCOC)C3)cc1	Spn DPM-DC inh active
Cc1cc(C)nc(N2CCCC(C(=O)NCCC3=CCCCC3)C2)n1 (stereo not drawn)	none
COc1ccc(OC)c(-n2nnnc2SCC(=O)NCc2ccc3c(c2)OCO3)c1	none
CCCCCOC(=O)C1=C(C)N(C)C(=O)NC1c1cc(Br)c(O)c(OC)c1 (stereo not drawn)	none
CN1CCc2cc3c(c4c2C1CC41CCC(=NO)CC1)OCO3 (stereo not drawn)	none
CCOC(=O)CCn1c2nc(C)cc(C)c2c(=O)n1-c1ccccc1	PMK inhibit 64.0 (not shown: Spn DPM-DC inh)
Cc1sc2ncnc(N[C@@H](CCC(=O)O)C(=O)O)c2c1C	none
CCOC(=O)COc1ccc(-c2nnc(-c3ccccc3)o2)cc1	none
Cc1cc(=O)[nH]c(/N=C(\N)Nc2cccc3ccccc23)n1	Spn DPM-DC inh active
CC1(C)CC(C)(O)P(=O)(c2ccccc2)O1 (stereo not drawn)	PMK inhibit 30
COCCn1c(C)cc2c(c1=O)C(c1ccccc1F)C(C#N)=C(N)O2 (stereo not drawn)	PMK inhibit 26.0
CCOc1ccc(NC(=O)CN(C)CC(=O)NC2CCCc3ccccc32)cc1OCC (stereo not drawn)	none
CCOC(=O)CNC(=O)C(NC(=O)C1CCC(C)CC1)C(C)CC (stereo not drawn)	none

Compound activity from PubChem BioAssay.
